# Bioassay records (PubChem)
# Rows were chosen to be rich in hits. Some 0.81% of all compounds tested hit in one or more screens of this group.
# PTAP TSG101 blk – blocks PTAP/TSG101 interaction to inhibit HIV-1 budding | 340,000 tested, under 10 active | Q99816 | Fluorescence polarization, FITC-PTAP peptide / Tsg101 binding | Potency, µM (titrated, usually from 115 µM), most hits filed as inhibitors | AID 493005; active means well fitted inhibition curve with a large enough effect in the main read-out, with a control signal flat, not every such curve was filed as active; inconclusive means small, poorly fitted or top-dose-only effect, or effect the other way, or a change in a side signal; inactive means no such curve, though single readings can be large or run the other way
#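 Fluorescence anisotropy tracks displacement of a FITC-tagged PTAP peptide (50 nM) from the Tsg101 binding domain (10 uM), following a 20 min room-temperature incubation at pH 7.5.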
# TRPML1 inh – blocks the human TRPML1 channel | Q9GZU1 | TRPML1-inducible cells, Ca2+ dye fluorescence, FDSS; stronger effect = lower value; inhibition of EC80 agonist-evoked calcium signal | activity change, negative = inhibition, % (test concentration not listed) | 390,000 tested, 0.02% active; in the data active means activity change below about -50%; inconclusive means between about -30% and that limit;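 further: stimulus is agonist 54-4 at its EC80 concentration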
# Target sequence (Q9GZU1 whole entry, looked up): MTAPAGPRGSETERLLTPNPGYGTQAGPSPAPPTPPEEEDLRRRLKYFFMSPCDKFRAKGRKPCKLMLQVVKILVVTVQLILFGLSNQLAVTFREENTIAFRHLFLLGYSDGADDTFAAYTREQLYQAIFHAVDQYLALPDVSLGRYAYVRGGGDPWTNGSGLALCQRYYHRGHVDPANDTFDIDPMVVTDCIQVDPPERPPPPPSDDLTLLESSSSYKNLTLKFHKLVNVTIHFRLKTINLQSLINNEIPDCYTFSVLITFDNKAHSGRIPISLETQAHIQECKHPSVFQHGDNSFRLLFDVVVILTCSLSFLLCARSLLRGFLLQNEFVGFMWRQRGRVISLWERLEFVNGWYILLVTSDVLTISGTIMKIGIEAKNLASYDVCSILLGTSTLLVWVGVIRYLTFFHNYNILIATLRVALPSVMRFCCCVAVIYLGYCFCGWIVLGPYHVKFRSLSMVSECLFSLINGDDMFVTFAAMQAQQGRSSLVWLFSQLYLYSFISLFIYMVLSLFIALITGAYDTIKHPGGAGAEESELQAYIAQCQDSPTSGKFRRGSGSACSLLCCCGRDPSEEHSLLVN
#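 Calcium fluorescence in TRPML1-DL cells induced overnight with Tet: a 110 s read after compound pin addition, then a 110 s antagonist read after challenge with 54-4 at 4 uM final (EC80).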
# TRHR agonist-1 – agonists of human TRH receptor | 360,000 tested, 0.18% active | activation, % at 2 µM | P34981 | TRHR cells, calcium flux fluo-8, FDSS agonist mode | AID 493084; in the data active means activation above about 30%
#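 In this calcium-flux screen, cells bearing human TRHR are dye-loaded with fluo-8, baselined for 10 cycles, then exposed to library compounds; positive kinetic calcium responses during the agonist phase mark hits, with TRH as control.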
# TRHR enhancer-1 – allosteric enhancers of human TRH receptor. 360,000 tested, 0.66% active. enhancement, % at 2 µM. TRHR cells, fluo-8 calcium fluorescence, EC20 TRH enhancement. P34981; in the data active means enhancement above about 30%
#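 Enhancer read-out: after compound pinning and an initial kinetic agonist-mode read, an EC20 of TRH (10 nM final) was injected and fluo-8 calcium signal (Ex 480/Em 530) followed at 1 s/cycle for 100 cycles in TRHR-expressing cells.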
# TRPML1 agonist – agonists of human TRPML1 channel; TRPML1-expressing cells, Ca2+ dye fluorescence, FDSS; activation, % (concentration not given with the values); 410,000 tested, 0.12% active; AID 624414; in the data active means activation above about 50%; inconclusive means mostly about 30% to 49%
#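 TRPML1-DL cells, Tet-induced overnight (~16 h, 37 degrees C), loaded 45-90 min at room temperature with Ca8 no-wash calcium dye plus quencher. FDSS fluorescence: 10 s baseline, compound pin-transfer, 110 s agonist read, then EC80 54-4 (4uM final) and 110 s antagonist read.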
# TRHR enhancer-2 – confirmation of human TRH receptor allosteric enhancers | shares compounds with TRHR enhancer-1 | TRH receptor cell assay, enhancer confirmation qHTS | activity change, negative = inhibition, % at 46.1 µM | 970 tested, under 10 active;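 further: compound effect scored on response to added TRH at EC20 of 10 nM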
# TRHR agonist-2 – human TRH receptor agonism confirmation | 970 tested, 8% active | shares compounds with TRHR enhancer-1 | Potency, µM (titrated, usually from 46.1 µM), most hits filed as activators | TRHR-expressing cells, agonist activation read-out | AID 493078; further: nearly all actives have a fitted effect of over 75% in size
# A number is an active result; 0 = inactive; ? = inconclusive; - = not tested or not shown; ! = repeats disagree. Unless noted, the call rests on the fitted dose curve; in most records, active means well fitted curve in the direction sought with a large enough effect; inconclusive means small, poorly fitted or top-dose-only effect, or another doubt; inactive means no such curve, though single readings can be large; an effect the other way counts as inactive or inconclusive.
SMILES,PTAP TSG101 blk,TRPML1 inh,TRHR agonist-1,TRHR enhancer-1,TRPML1 agonist,TRHR enhancer-2,TRHR agonist-2
COc1ccc(NC(=O)CNS(=O)(=O)c2ccc(Cl)cc2)cc1,0,0,0,44,0,0,0
CCCn1c(-c2cccc(F)c2)nc2c1c(=O)[nH]c(=O)n2Cc1ccccc1,0,0,0,0,0,-,-
COc1ccc(NC(=O)COc2ccc3c(c2)CCC3)cc1,0,0,0,42,0,0,0
CN(C)c1ccc(-c2cc[nH]c(=O)c2N)cc1,-,-,0,0,-,-,-
Cc1cnc2ccccc2c1/C=C/c1ccc(N)cc1,-,-,-,-,0,-,-
Cc1nc([N+](=O)[O-])cn1CC(O)c1ccc2c(c1)OCO2 (configuration not stated),-,-,-,-,0,-,-
CCC(C(=O)N1CC2(C)CC1CC(C)(C)C2)N1C(=O)c2ccccc2C1=O (configuration not stated),0,0,0,0,0,-,-
Oc1c(C=C2N=c3ccccc3=N2)sc(=S)n1-c1ccccc1,0,0,0,0,0,-,-
O=c1oc2c(CN3CCN(CCO)CC3)c(O)ccc2cc1-c1ccccn1,0,0,33,0,0,0,?
C=CCNC(=O)C(=O)NCC1CCCN1CC (configuration not stated),0,0,0,42,0,0,0
C(=Nc1ccc2ccccc2n1)c1ccccn1,-,-,-,-,0,-,-
OCCC1CN(Cc2cc3c(cc2Cl)OCO3)CCN1C1CCCC1 (configuration not stated),0,0,0,54,0,0,0
O=C(NCC(c1ccco1)N1CCc2ccccc21)c1ccccc1 (configuration not stated),0,0,0,51,0,0,0
Cc1ccc2oc(-c3ccc(NC(=O)COc4ccccc4)cc3O)nc2c1,-,-,-,-,0,-,-
CCOC(=O)c1cc([N+](=O)[O-])sc1NC(=O)c1ccc(S(=O)(=O)N2CC3(C)CC2CC(C)(C)C3)cc1 (configuration not stated),0,?,37,0,60,0,?
CC(O)COCC1OC2OC3C(COCC(C)O)OC(OC4C(COCC(C)O)OC(OC5C(COCC(C)O)OC(OC6C(COCC(C)O)OC(OC7C(COCC(C)O)OC(OC8C(COCC(C)O)OC(OC1C(OCC(C)O)C2OCC(C)O)C(OCC(C)O)C8OCC(C)O)C(OCC(C)O)C7OCC(C)O)C(OCC(C)O)C6OCC(C)O)C(OCC(C)O)C5OCC(C)O)C(OCC(C)O)C4OCC(C)O)C(OCC(C)O)C3OCC(C)O (configuration not stated),-,-,-,-,0,-,-
COc1ccccc1N1C(=O)c2cccc3c(N(C)CCO)ccc(c23)C1=O,?,0,61,0,0,0,21µM
Cc1c(NC(=O)Cn2nc(C(F)(F)F)c3c2CCCC3)c(=O)n(-c2ccccc2)n1C,0,0,0,58,0,0,0
c1ccc(-n2cccc2CNC2CCCCC2)cc1,0,0,0,48,0,0,0
O=C(Nc1cc(C(F)(F)F)ccc1N1CCOCC1)C1CC1,0,0,0,49,0,0,0
COc1ccc(CN2CCN(CCCc3ccccc3)C(CCO)C2)c(OC)c1 (configuration not stated),0,0,0,0,0,-,-
COc1cc(C)nc(N(Cc2ccccc2)S(=O)(=O)c2ccccc2)n1,0,0,0,0,0,-,-
Nc1[nH]c2cc([N+](=O)[O-])ccc2c1-c1ccccn1,0,0,31,0,0,0,?
OC(COc1ccccc1)CN1CCCCCC1 (configuration not stated),0,0,0,42,0,?,0
Cc1ccc(Cn2ccc(C3CC3)n2)cc1,0,0,0,51,0,0,0
SMILES,PTAP TSG101 blk,TRPML1 inh,TRHR agonist-1,TRHR enhancer-1,TRPML1 agonist,TRHR enhancer-2,TRHR agonist-2
C(=C1c2ccccc2Oc2ccccc21)c1ccccc1,-,-,-,-,0,-,-
O=C(CNC(=O)c1ccccc1Cl)OC(C(=O)Nc1cc(C(F)(F)F)ccc1Cl)c1ccccc1 (configuration not stated),-,-,0,0,-,-,-
CC(C)c1c(C(=O)N/N=C/C=C/c2ccccc2)nnn1-c1nonc1N,0,0,0,76,0,0,0
CCc1ccc(NC(=O)C[n+]2cc(-c3ccc(C)cc3)n3c2CCC3)cc1,0,0,0,42,0,0,0
O=C(NCC1CCCO1)c1ccc2c(=O)n(CCc3ccccc3)c(=O)[nH]c2c1 (configuration not stated),0,0,0,46,0,0,0
O=C(NC(N1CCOCC1)C(Cl)(Cl)Cl)c1ccco1 (configuration not stated),0,0,0,0,0,-,-
Fc1ccccc1-c1ccc(-c2nc3ccc(Cl)cn3c2Nc2ccc(Cl)cc2)o1,-,-,-,-,0,-,-
Cc1c(NC(=O)C(C)OC(=O)c2c3c(nc4ccccc24)CCC3)c(=O)n(-c2ccccc2)n1C (configuration not stated),0,0,0,49,0,0,0
COc1ccc(C(C)=O)cc1COc1ccccc1[N+](=O)[O-],0,0,0,0,0,-,-
CCOc1ccccc1N(CC(=O)N1CCOCC1)S(=O)(=O)c1ccc(SC)cc1,0,0,92,0,105,0,2.1µM
O=C(COC(=O)C1CCCN1C(=O)c1cccs1)c1ccccc1 (configuration not stated),0,0,0,0,0,-,-
Cc1ccc(S(=O)(=O)/N=C2\C=C(Nc3cccc(C(=O)O)c3)C(=O)c3ccccc32)c(C)c1,0,0,0,61,0,0,0
